# A selection: hits, their analogues and other compounds. The true share with any hit is near 27%.
# CYP2C19 inhib: blocks human cytochrome P450 2C19 | inhibition, % at 5 µM | 96,000 tested, 21% active | P33261 | CYP2C19 Supersomes, luciferin-H EGE luminescence, 30 min;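 active = CYP2C19 inhibition above a set limit at 5 µM in the primary screen, cut at about 50% in these data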;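 also: plate controls were negative control wells for no effect and 2.5 mM tranylcypromine positive control for full effect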
# Target sequence (P33261 whole entry, looked up): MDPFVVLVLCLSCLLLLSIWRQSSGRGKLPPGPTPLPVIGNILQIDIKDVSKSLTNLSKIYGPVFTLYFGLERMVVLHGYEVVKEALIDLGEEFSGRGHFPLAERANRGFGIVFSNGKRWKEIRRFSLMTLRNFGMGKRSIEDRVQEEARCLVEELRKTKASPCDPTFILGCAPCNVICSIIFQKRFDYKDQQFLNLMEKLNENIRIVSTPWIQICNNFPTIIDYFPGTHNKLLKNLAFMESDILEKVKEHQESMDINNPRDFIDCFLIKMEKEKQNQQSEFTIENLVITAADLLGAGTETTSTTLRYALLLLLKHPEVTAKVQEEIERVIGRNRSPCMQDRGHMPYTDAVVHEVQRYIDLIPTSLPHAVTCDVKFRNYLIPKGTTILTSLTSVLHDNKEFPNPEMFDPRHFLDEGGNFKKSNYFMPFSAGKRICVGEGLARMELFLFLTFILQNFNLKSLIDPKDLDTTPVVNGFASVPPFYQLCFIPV
# CYP2C19 act: activators of human cytochrome P450 2C19; P33261; recombinant CYP2C19, luciferin-H EGE luminescence; hits give high values; 0 = fully inhibited enzyme, 1 = untreated enzyme; activation factor at 5 µM; 96,000 tested, under 10 active; AID 1025;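 active = activation factor of at least 2 at 5 µM in the primary screen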;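 also: 0 = wells with 2.5 mM tranylcypromine and 1 = vehicle-only wells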
# CYP2C9 inhib: blocks human cytochrome P450 2C9. 96,000 tested, 20% active. P11712. CYP2C9 Supersomes, luciferin-H conversion, luminescence. inhibition, % at 5 µM. AID 777;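 active = blocking of liver enzyme CYP2C9 beyond about 50% at 5 µM, limit read from the data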
# CYP2C9 activ: activators of human CYP2C9 | P11712 | recombinant CYP2C9, luciferin-H conversion, luminescence; hits give high values; factor 1 = untreated enzyme, 0 = blocked | activation factor at 5 µM | 96,000 tested, 1.4% active | AID 1024;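 active = activation factor of 2 or more for CYP2C9 at a 5 µM dose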;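 also: 0 = sulfaphenazole-blocked wells and 1 = vehicle-only wells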
# Cav32 inh: blocks human Cav3.2 T-type calcium channel. Cav3.2-expressing cells, Fluo-4 calcium fluorescence FDSS; hits give low values. B-score at 10 µM. 100,000 tested, 4% active. AID 449739;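 active = single-dose well whose peak fluorescence ratio is a statistical outlier from its plate by either plate-standardised score or position-corrected B-score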
# The depositor's hits bear a star; · = not tested or not shown.
SMILES,CYP2C19 inhib,CYP2C19 act,CYP2C9 inhib,CYP2C9 activ,Cav32 inh
CCC(C)(C)NC(=O)C(c1cccc(OC)c1)N(C(=O)c1ccn[nH]1)c1cccc(OC)c1 (stereo not drawn),74*,0.3,23,0.8,-5.1*
CCOC(=O)N1CCN(S(=O)(=O)c2cc(Cl)c(OC)cc2Cl)CC1,·,·,·,·,0.35
O=C(C1CC(=O)N(C2CCCC2)C1)N1CCC(Cc2ccccc2)CC1 (stereo not drawn),5,0.9,32,0.7,1.3
O=C(O)c1ccccc1OCCOCCOc1ccccc1C(=O)O,-12,1.1,-4,1,0.036
CC(Sc1ccc(Cl)cc1)C(=O)NCc1ccc2c(c1)OCO2 (stereo not drawn),76*,0.2,100*,0,-5.8*
COc1ccc(C2C(C#N)=C(C)NC3=C2C(=O)CC(C)(C)C3)c(OC)c1 (stereo not drawn),13,0.9,39,0.6,1.4
Cc1ccc(C(=O)NCCSc2ccc(Cl)cc2)cc1S(=O)(=O)Nc1ccccc1,39,0.6,52*,0.5,-2.8
COc1ccc(OC)c(NC(=O)Nc2ccc(Cl)cc2)c1,29,0.7,12,0.9,-2.5
Cc1cccc(Nc2nc(N)nc(CN3CCN(c4ccc(F)cc4)CC3)n2)c1,55*,0.4,59*,0.4,-3.9
O=c1c2cc(N3CCOCC3)ccc2[nH]c(=S)n1Cc1ccc(Cl)cc1,20,0.8,58*,0.4,-1.1
COc1ccc(C(=O)c2ccc(OC)c(OC)c2)cc1OC,48,0.5,34,0.7,-0.15
Cc1ccccc1-c1nc(CS(=O)(=O)CC(=O)N(C)C2CCCCC2)c(C)o1,86*,0.1,46,0.5,-7.3*
Cc1cc(C)c(NC(=O)C2CSCCS2)c(C)c1 (stereo not drawn),·,·,·,·,0.032
N#Cc1ccc(-c2ccccc2)nc1SCC(=O)c1cc2ccccc2oc1=O,8,0.9,76*,0.2,-0.0023
C=CCn1c(CCNC(=O)c2cccs2)nnc1SCC(=O)c1cccc([N+](=O)[O-])c1,4,1,-5,1,-3.5
Cc1ccc(OCC(=O)Nc2cccc3nsnc23)c(C)c1,74*,0.3,8,0.9,-0.27
Cc1ccccc1N1CCN(C(=O)c2ccc(Oc3ccc(C(F)(F)F)cn3)cc2)CC1,19,0.8,76*,0.2,-6*
CN(Cc1nc(-c2cccnc2)no1)S(=O)(=O)c1ccccc1,74*,0.3,15,0.9,0.76
Cc1cc2ccccc2cc1CN1CCOCC1,58*,0.4,-1,1,-0.75
CC(C)NC(=O)c1cnc(N2CCN(c3ccccn3)CC2)c2ccccc12,20,0.8,35,0.6,1.4
Cc1ccc(-c2nc3ccccc3c(=O)n2CCN2CCOCC2)cc1,20,0.8,4,1,1.2
N#Cc1ccc(CSc2nnc(NC(=O)CN3C(=O)C4CC=CCC4C3=O)s2)cc1 (stereo not drawn),13,0.9,20,0.8,-0.11
C=CCn1c(Cc2cccs2)nnc1SCC(=O)c1ccc2ccccc2c1,55*,0.4,27,0.7,0.19
Cc1onc(-c2c(Cl)cccc2Cl)c1C(=O)N1C=CC(C(F)(F)F)=NCC1,59*,0.4,33,0.7,0.22
O=C(Nc1nc(=O)c2ccccc2s1)c1ccccc1,-8,1.1,-2,1,0.32
SMILES,CYP2C19 inhib,CYP2C19 act,CYP2C9 inhib,CYP2C9 activ,Cav32 inh
Cc1cccc(CCNC(=O)C2CCC(=O)N2Cc2ccc(F)cc2)c1 (stereo not drawn),15,0.8,22,0.8,-0.21
CC(C)(C)NC(=O)C(c1ccncc1)N(C(=O)Cn1nnc(-c2cccs2)n1)C1CCCCC1 (stereo not drawn),69*,0.3,76*,0.2,0.8
CCc1ccc(C(=O)CSc2ncn[nH]2)cc1,75*,0.3,31,0.7,-0.38
CCc1ccc(C(=O)CC2(O)C(=O)N(CN3CCOCC3)c3ccccc32)cc1 (stereo not drawn),25,0.7,-7,1.1,-0.11
c1coc(CNCc2cccs2)c1,·,·,·,·,0.69
Cc1onc(-c2c(F)cccc2Cl)c1C(=O)N1C=CC(C(F)(F)F)=NCC1,33,0.7,-1,1,-0.09
CCc1cc2c(=O)c(-c3cscn3)coc2cc1O,-10,1.1,-17,1.2,·
CCOc1ccc2nc(SCC(=O)Nc3ccc4c(c3)OCCO4)[nH]c2c1,61*,0.4,91*,0.1,-2.5
COC(=O)C(/C=N/OCc1ccc([N+](=O)[O-])cc1)NC(=O)c1cccc(Cl)c1 (stereo not drawn),79*,0.2,61*,0.4,-1.7
O=C(CSc1nnnn1C1CCCCC1)NCc1ccccc1,62*,0.4,62*,0.4,0.52
CCc1ccc(-c2nc(CN3CCC(C(=O)NCCc4ccc(OC)c(OC)c4)CC3)c(C)o2)cc1,19,0.8,38,0.6,-3.3
O=C(CCC1(C(=O)O)CCC(=O)NC1)NCc1ccccc1 (stereo not drawn),3,1,-4,1,0.61
CC(C)OC(=O)C1C(=O)CC(C)(O)C(C(=O)OC(C)C)C1c1cccc(O)c1 (stereo not drawn),50,0.5,22,0.8,·
CCCOc1ccc(C(C)=O)cc1CC(C(N)=O)C(N)=O,-14,1.1,-4,1,·
CS(=O)(=O)N(CC(=O)NCc1ccncc1)c1cc(Cl)cc(Cl)c1,100*,0,87*,0.1,0.57
Oc1ccc(-c2onc(C(F)(F)F)c2-c2cscn2)c(O)c1,76*,0.2,-130,2.3*,·
CN1CCc2c(sc3nc(SCC(=O)N4CCOCC4)nc(N)c23)C1,7,0.9,18,0.8,0.73
COCc1nnc(NC(=O)CC(C)c2ccccc2)s1 (stereo not drawn),28,0.7,21,0.8,·
CS(=O)(=O)N(CCc1ccccc1)CC(=O)NCc1ccccn1,36,0.6,18,0.8,0.67
Cc1cc(C)c2c(n1)nn1c(NCCCn3ccnc3)cc(C)nc21,69*,0.3,96*,0,·
O=C(O)C1CC=CCC1C(=O)Nc1cccc(Cl)c1 (stereo not drawn),4,1,-9,1.1,-0.6
COCCOC(=O)C1=C(C)NC(=O)N(C(C)=O)C1c1ccc(Cl)cc1 (stereo not drawn),58*,0.4,66*,0.3,-0.22
O=C(Nc1nsc(-c2ccccc2)n1)c1cccs1,48,0.5,75*,0.3,0.18
CCOc1cccc(N2C(=O)CC(N3CCN(c4ccc(S(=O)(=O)CC)cc4)CC3)C2=O)c1 (stereo not drawn),6,0.9,32,0.7,0.65
Cc1ccc(S(=O)(=O)Cc2ccc(C(=O)N3CCN(Cc4ccccc4)CC3)o2)cc1,41,0.6,92*,0.1,·
COC(=O)COc1cccc2c(=O)n(CC(=O)N3CCCc4ccccc43)ccc12,6,0.9,8,0.9,0.42
COc1ccc(NC(=S)NCc2ccco2)cc1,32,0.7,7,0.9,·
O=S(=O)(c1cccc(-c2csc(-c3ccccc3)n2)c1)N1CCOCC1,47,0.5,61*,0.4,-0.49
COC(=O)Cc1cnc(NC(=O)C2C3CCC(C3)C2C(=O)O)s1 (stereo not drawn),-8,1.1,-13,1.1,0.072

# Assay outcomes as filed in PubChem.
